High-throughput results (PubChem BioAssay)
POLK inh: qHTS for Inhibitors of Polymerase Kappa | hit rate 0.53% among 400,000 | DNA polymerase kappa (Homo sapiens), Q9UBT6 | Potency, µM (highest dose often 107 µM), hits mostly inhibitors | purified Pol kappa, fluorescent DNA synthesis assay, 10 min
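Kinetic fluorescence screen: compound preincubated 15 min RT with 10 nM enzyme; 50 nM substrate (final) initiates; reads at 0/10 min.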
PI5P4K alpha inh: qHTS for Inhibitors of phosphatidylinositol 5-phosphate 4-kinase (PI5P4K); max response, %; PI5P4Kalpha enzyme, ADP-Glo luminescence, 60 min; stronger effect = lower value; hit rate 1.2% among 330,000; Phosphatidylinositol 5-phosphate 4-kinase type-2 alpha (Homo sapiens), P48426; AID 652105, 2013; active = max response of -50% or lower; inconclusive = between -30% and -50%; inactive = -30% or higher; note: value at the top dose of about 77 µM
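Luminescence from ADP-Glo served as readout of PI5P4Kalpha activity in a qHTS format. Reaction: enzyme, substrate, compound, ATP at 5 microM final, 60 min at RT.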
Pol iota inh: qHTS for Inhibitors of Polymerase Iota; DNA polymerase iota (Homo sapiens), Q9UNA4; Pol iota fluorescent replication assay, 10 min; Potency, µM (series often up to 115 µM), hits mostly inhibitors; hit rate 1% among 390,000; AID 588590, 2011
Target sequence (Q9UNA4 whole entry, looked up): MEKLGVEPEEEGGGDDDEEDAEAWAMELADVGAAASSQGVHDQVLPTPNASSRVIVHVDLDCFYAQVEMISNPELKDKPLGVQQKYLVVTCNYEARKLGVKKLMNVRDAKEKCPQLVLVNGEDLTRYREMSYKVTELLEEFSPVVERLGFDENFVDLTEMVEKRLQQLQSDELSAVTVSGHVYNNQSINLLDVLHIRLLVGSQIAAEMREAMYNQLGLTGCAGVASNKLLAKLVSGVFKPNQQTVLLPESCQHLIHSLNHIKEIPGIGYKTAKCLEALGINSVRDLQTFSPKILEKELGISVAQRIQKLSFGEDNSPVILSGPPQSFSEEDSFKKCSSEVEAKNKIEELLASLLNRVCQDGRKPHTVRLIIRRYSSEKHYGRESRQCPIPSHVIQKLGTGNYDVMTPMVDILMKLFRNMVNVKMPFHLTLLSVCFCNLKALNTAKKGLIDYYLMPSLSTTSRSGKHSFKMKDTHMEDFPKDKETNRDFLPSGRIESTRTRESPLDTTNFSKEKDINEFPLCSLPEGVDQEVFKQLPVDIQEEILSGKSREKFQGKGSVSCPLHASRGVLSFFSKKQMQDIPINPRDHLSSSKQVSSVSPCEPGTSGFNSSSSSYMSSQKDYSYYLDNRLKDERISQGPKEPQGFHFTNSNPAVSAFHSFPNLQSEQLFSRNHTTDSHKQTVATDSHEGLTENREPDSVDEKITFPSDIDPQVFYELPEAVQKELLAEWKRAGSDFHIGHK
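Fluorescent replication assay read twice, at 0 min and 10 min after adding 50 nM (final) substrate. Enzyme (10 nM) and compounds were first incubated 15 min at room temperature; enzyme-free buffer wells were negative controls.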
Pol eta inh: qHTS for Inhibitors of Polymerase Eta; DNA polymerase eta (Homo sapiens), Q9Y253; recombinant Pol eta, fluorescent DNA replication assay; Potency, µM (doses to about 114 µM), hits mostly inhibitors; hit rate 1.2% among 390,000
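Fluorescent replication assay: 50 nM final substrate added after a 15 min room-temperature compound preincubation with 10 nM enzyme. Signal taken at 0 min and again at 10 min.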
PI4K2A inh: qHTS for small molecular inhibitors of PI4K2A | Phosphatidylinositol 4-kinase type 2-alpha (Homo sapiens), Q9BTU6 | purified PI4K2A, ADP-Glo luminescence, 1 h; stronger effect = lower value | activity change, negative = inhibition, % at 76.9 µM | hit rate 0.13% among 420,000; in the data active = activity change below about -50%; inconclusive = mostly about -30% to -49%
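Compounds are screened against recombinant PI4K2A using PI as substrate and ATP, the latter dispensed at 300 microM. Reactions run one hour at ambient temperature before ADP-Glo detection; full inhibition defined by wells lacking enzyme.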
POLB inh: qHTS Assay for Inhibitors of DNA Polymerase Beta; P06746; Pol beta primer extension/strand displacement, fluorescence kinetic; Potency, µM (highest dose often 114 µM), hits mostly inhibitors; hit rate 1.3% among 340,000; AID 485314, 2010
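Pol beta (10 nM) and compounds were preincubated 15 min at room temperature, then 50 nM substrate (final) started primer extension/strand displacement. Reads were taken at 0 and 10 min; concentration-response data were fitted to a four-parameter Hill equation.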
Numbers stand for hits; – = inactive; ? = inconclusive; · = no result given; [ ] = dose if it differs, or a comment. Sampled rows, rich in hits. Any-hit rate of the full collection: about 2.8%. Unless noted, calls come from the whole dose curve; as a rule, active = well fitted inhibition curve with a large enough effect; inconclusive = small, poorly fitted or top-dose-only effect, or another doubt; inactive = no such curve, though single readings can be large or run the other way.

SMILES | POLK inh | PI5P4K alpha inh | Pol iota inh | Pol eta inh | PI4K2A inh | POLB inh
O=C(O)COc1ccc(Br)cc1C(c1c(C(=O)O)[nH]c2ccccc12)c1c(C(=O)O)[nH]c2ccccc12 | ? | – | ? | 89µM | – | –
CCN1C(=O)CC(=O)N(CC)C1=S | · | -55 | · | – | – | ·
COC(=O)[C@@H](N)CCCN/C(N)=N/[N+](=O)[O-] | · | · | · | · | – | ·
[O]=[Sb]([OH])([OH])[c]1ccccc1 | 25µM | · | 20µM | · | · | ·
O=C(Nc1cc[c]([Sb](=[O])([OH])[OH])cc1)c1ccccc1 | 6.3µM | · | ? | · | · | ·
CCN1C(=O)C(=Cc2ccc(C)s2)C(=O)N(CC)C1=S | – | -69 | – | 25µM | – | ?
CCCC[C@@H](C)[C@@H](OC(=O)C[C@@H](CC(=O)O)C(=O)O)[C@H](C[C@@H](C)C[C@H](O)CCCC[C@@H](O)C[C@H](O)[C@H](C)N)OC(=O)C[C@H](CC(=O)O)C(=O)O | –[19.4 µM] | · | · | · | · | ·
Cc1cc(/C=C2\C(=O)NC(=O)N(c3ccc(Cl)cc3)C2=O)c(C)n1C | – | – | – | – | – | –
CN(C)C1C(=O)C(C(N)=O)=C(O)[C@@]2(O)C(=O)C3=C(O)c4c(O)cccc4[C@@](C)(O)C3[C@H](O)C12 (stereo partly specified) | 10µM | · | · | · | · | ·
O=c1[nH]c(=O)n(-c2ccc(F)cc2)c(O)c1/C=C1\C=Nc2ccccc21 | ? | – | 7.9µM | 89µM | – | –
O=C(O)c1ccccc1Cc1ccccc1 | – | · | · | · | · | ·
CC(=O)[C@H]1CC[C@H]2C3CC[C@H]4C[C@](C)(O)CC[C@]4(C)C3CC[C@]12C (stereo partly specified) | – | · | · | · | · | ·
O=C1NC(=S)NC(=O)C1=Cc1ccc(OCc2ccccc2)cc1 | – | -82 | – | – | – | ·
CN(C)c1ccc(C=C2C(=O)NC(=S)NC2=O)cc1[N+](=O)[O-] | – | -75 | – | – | – | ?
O=C(CCl)c1ccc(Cl)cc1Cl | · | · | · | · | – | ·
NCC[C@H](NC(=O)[C@@H](N)CCCN=C(N)N[N+](=O)[O-])C(N)=O | – | · | · | · | · | ·
COc1ccc(/C=C2/C(=O)N(c3ccccc3)N=C2C)cc1 | – | – | ? | – | – | ·
CCc1nnc(NC(=O)CSc2ccc(-c3ccco3)nn2)s1 | – | – | – | – | – | 14µM
CN(CCOc1ccc(C=C2C(=O)NC(=O)NC2=O)cc1)c1ccccn1 | – | ? | – | – | – | –
CN(C)[C@@H]1C(=O)C(C(N)=O)=C(O)[C@]2(O)C(=O)C3=C(O)c4c(O)cccc4[C@@](C)(O)[C@H]3[C@H](O)[C@@H]12 | 4.7µM | · | · | · | · | ·
COc1cc(C2c3cc4c(cc3C(OC(C)=O)[C@H]3COC(=O)C23)OCO4)cc(OC)c1OC (stereo partly specified) | – | · | · | · | · | ·
CN(C)[C@@H]1C(=O)C(C(N)=O)=C(O)[C@@]2(O)C(=O)C3=C(O)c4c(O)cccc4[C@@](C)(O)[C@H]3C[C@@H]12 | · | · | · | · | – | ·
C/C=C(\C)C(=O)OC1C(C)=C2C(C1OC(=O)CCCCC)C(C)(OC(C)=O)CC(OC(=O)CCC)C1(O)C2OC(=O)C1(C)O (stereo unspecified) | · | · | · | · | · | 25µM
COc1cc(-c2oc3cc(O)cc(O)c3c(=O)c2O)ccc1O | ? | · | – | · | · | ·
C/C=C1/C[N@@+]2(C)CC[C@]34C(=C(C=O)[C@H]1C[C@H]32)Nc1ccccc14 | –[19.4 µM] | · | · | · | · | ·
SMILES | POLK inh | PI5P4K alpha inh | Pol iota inh | Pol eta inh | PI4K2A inh | POLB inh
COc1ccc(-n2c(O)c(/C=C3\C=Nc4ccccc43)c(=O)[nH]c2=O)cc1 | – | – | ? | ? | – | –
NC1=C([N+](=O)[O-])C(c2ccc3c(c2)OCO3)c2c(c3ccccc3oc2=O)O1 (stereo unspecified) | – | – | – | – | – | –
Cc1ccc(-c2nc3ccccc3c(=O)n2-c2nccs2)cc1 | – | · | – | – | – | –
O=c1[nH]c(O)c(N=Nc2ccc(Cl)c(S(=O)(=O)Nc3ccccc3Cl)c2)c(=O)[nH]1 | – | ? | – | – | – | ·
COc1ccc(C=C2C(=O)NC(=S)NC2=O)cc1 | – | -64 | – | – | – | ·
C[C@H](N)C(=O)N[C@@H](C)C(=O)N[C@@H](Cc1ccccc1)C(=O)CCl | –[19.4 µM] | · | · | · | · | ·
